Experimental data reported in the supplement of paper PMC4466140.

Experiments:
Test in all cases: SPOT peptide array binding signal intensity (averaged, normalized) (arbitrary units (background-subtracted, floor 0; scale differs between SH3 domains)); higher = stronger binding of the SH3 domain to the peptide
AgAbp1 = biological target: AgAbp1
How it was run: (§1)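 Binding signal refers to normalized, background-subtracted spot intensity averaged over replicates, expressed in arbitrary units that differ between domains. GST-fused SH3 domains from four yeast species were incubated at 10 μg/ml overnight at 4°C on cellulose membranes of synthetic 15-mer peptides with cysteines replaced by serines. Bound protein was detected with anti-GST antibody, an HRP anti-mouse secondary and luminol, and quantified with Genespotter.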

AgBbc1 = biological target: AgBbc1
How it was run: as §1

AgBem1-D1 = biological target: AgBem1-D1
How it was run: as §1

AgBzz1-D1 = biological target: AgBzz1-D1
How it was run: as §1

AgBzz1-D2 = biological target: AgBzz1-D2
How it was run: as §1

AgCyk3 = biological target: AgCyk3
How it was run: as §1

AgFus1 = biological target: AgFus1
How it was run: as §1

AgHof1 = biological target: AgHof1
How it was run: as §1

AgHse1 = biological target: AgHse1
How it was run: as §1

AgLsb1 = biological target: AgLsb1
How it was run: as §1

AgLsb4 = biological target: AgLsb4
How it was run: as §1

AgMyo5 = biological target: AgMyo5
How it was run: as §1

AgNbp2 = biological target: AgNbp2
How it was run: as §1

AgRvs167 = biological target: AgRvs167
How it was run: as §1

AgSho1 = biological target: AgSho1
How it was run: as §1

AgSla1-D1-D2 = biological target: AgSla1-D1-D2
How it was run: as §1

AgSla1-D3 = biological target: AgSla1-D3
How it was run: as §1

CaAbp1-D1 = biological target: CaAbp1-D1
How it was run: as §1

CaAbp1-D2 = biological target: CaAbp1-D2
How it was run: as §1

CaBbc1 = biological target: CaBbc1
How it was run: as §1

CaBem1-D1 = biological target: CaBem1-D1
How it was run: as §1

CaBzz1-D1 = biological target: CaBzz1-D1
How it was run: as §1

CaBzz1-D2 = biological target: CaBzz1-D2
How it was run: as §1

CaCyk3 = biological target: CaCyk3
How it was run: as §1

CaFus1 = biological target: CaFus1
How it was run: as §1

CaHof1 = biological target: CaHof1
How it was run: as §1

CaHse1 = biological target: CaHse1
How it was run: as §1

CaLsb1 = biological target: CaLsb1
How it was run: as §1

CaLsb4 = biological target: CaLsb4
How it was run: as §1

CaMyo5 = biological target: CaMyo5
How it was run: as §1

CaNbp2 = biological target: CaNbp2
How it was run: as §1

CaRvs167 = biological target: CaRvs167
How it was run: as §1

CaRvs167-3 = biological target: CaRvs167-3
How it was run: as §1

CaSho1 = biological target: CaSho1
How it was run: as §1

CaSla1-D1-D2 = biological target: CaSla1-D1-D2
How it was run: as §1

CaSla1-D3 = biological target: CaSla1-D3
How it was run: as §1

ScAbp1 = biological target: ScAbp1
How it was run: as §1

ScBbc1 = biological target: ScBbc1
How it was run: as §1

ScBem1-D1 = biological target: ScBem1-D1
How it was run: as §1

ScBzz1-D1 = biological target: ScBzz1-D1
How it was run: as §1

ScBzz1-D2 = biological target: ScBzz1-D2
How it was run: as §1

ScCyk3 = biological target: ScCyk3
How it was run: as §1

ScFus1 = biological target: ScFus1
How it was run: as §1

ScHof1 = biological target: ScHof1
How it was run: as §1

ScHse1 = biological target: ScHse1
How it was run: as §1

ScLsb1 = biological target: ScLsb1
How it was run: as §1

ScLsb2 = biological target: ScLsb2
How it was run: as §1

ScLsb3 = biological target: ScLsb3
How it was run: as §1

ScLsb4 = biological target: ScLsb4
How it was run: as §1

ScMyo3 = biological target: ScMyo3
How it was run: as §1

ScMyo5 = biological target: ScMyo5
How it was run: as §1

ScNbp2 = biological target: ScNbp2
How it was run: as §1

ScPex13 = biological target: ScPex13
How it was run: as §1

ScRvs167 = biological target: ScRvs167
How it was run: as §1

ScSho1 = biological target: ScSho1
How it was run: as §1

ScSla1-D1-D2 = biological target: ScSla1-D1-D2
How it was run: as §1

ScSla1-D3 = biological target: ScSla1-D3
How it was run: as §1

SpAbp1-D1 = biological target: SpAbp1-D1
How it was run: as §1

SpBbc1 = biological target: SpBbc1
How it was run: as §1

SpBzz1-D1 = biological target: SpBzz1-D1
How it was run: as §1

SpBzz1-D2 = biological target: SpBzz1-D2
How it was run: as §1

SpCyk3 = biological target: SpCyk3
How it was run: as §1

SpHof1 = biological target: SpHof1
How it was run: as §1

SpHof1-2 = biological target: SpHof1-2
How it was run: as §1

SpHof1-3 = biological target: SpHof1-3
How it was run: as §1

SpHse1 = biological target: SpHse1
How it was run: as §1

SpLsb1 = biological target: SpLsb1
How it was run: as §1

SpLsb4 = biological target: SpLsb4
How it was run: as §1

SpMyo1 = biological target: SpMyo1
How it was run: as §1

SpNbp2 = biological target: SpNbp2
How it was run: as §1

SpPex13 = biological target: SpPex13
How it was run: as §1

SpRvs167 = biological target: SpRvs167
How it was run: as §1

SpSla1-D1-D2 = biological target: SpSla1-D1-D2
How it was run: as §1

SpSla1-D3 = biological target: SpSla1-D3
How it was run: as §1

Measured: SPOT peptide array binding signal intensity

QDKEGIPPDQQRLIF
0.75: AgMyo5
0.333: AgRvs167
3: CaRvs167-3
18: ScBzz1-D1
10.8: CaMyo5
20: SpHof1-3
1: ScRvs167
7: ScMyo5
8: ScAbp1
26: ScBzz1-D2
0.5: SpHof1-2
≤ 0: all other assays above
